High-throughput results as filed in PubChem.
HT1080NT lethal: kills 2HG-producing HT-1080-NT fibrosarcoma cells; actives 1.6% (n = 360,000); HT-1080-NT fibrosarcoma viability, CellTiter-Glo ATP luminescence, 48 h; Potency, µM (doses to about 46.1 µM), actives largely listed as cytotoxic;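 also: NT is the 2HG producing partner of a matched IDH1 knockdown line; nearly all actives have a fitted effect of over 55% in size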
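HT-1080-NT; 750 cells/well; 5% FBS RPMI; 48 h compound, 37 degrees C; CellTiter-Glo luminescence; curve fitting and curve-class assignment.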
DT40 TDP1 no CPT: qHTS for Inhibitors of human tyrosyl-DNA phosphodiesterase 1 (TDP1): qHTS in cells in absence of CPT; DT40 Tdp1-/- hTDP1 cells, no CPT, ATP luminescence, 48 h; actives 15% (n = 420,000); Potency, µM (doses to about 46.2 µM), hits mostly inhibitors; also: nearly all actives have a fitted effect of over 55% in size
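DT40 Tdp1-/-;hTDP1 cells, no CPT (DMSO vehicle only), 400 cells/well; compounds pin-transferred; ≥48 hr, 37 °C; CellTiter-Glo 30 min RT dark, luminescence read.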
TDP1 cell CPT: DT40-hTDP1 cell growth loss with CPT; chicken DT40 Tdp1-/-;hTDP1 cells + 20 nM CPT, ATP luminescence, 48 h; Potency, µM (highest dose often 46.2 µM), actives largely listed as inhibitors; actives 12% (n = 420,000); AID 686979; also: nearly all actives have a fitted effect of over 55% in size
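Cell growth measured by CellTiter-Glo luminescence after a minimum 48 h, 37 C compound exposure with 20 nM CPT in Tdp1-knockout DT40 cells stably expressing hTDP1, seeded 400/well; qHTS titration format.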
KB-3-1 tox: kills parental KB-3-1 adenocarcinoma cells | AID 1347075 | KB-3-1 viability, CellTiter-Glo ATP luminescence, 72 h | Potency, µM (doses to about 46.1 µM), hits mostly cytotoxic | actives 1.4% (n = 400,000); also: nearly all actives have a fitted effect of over 60% in size
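72 h, 37 °C compound treatment of KB-3-1 parental cells; CellTiter-Glo added, 10 min, luminescence read. Data corrected against DMSO-only plates and normalized before curve fitting.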
HT1080 IDH1KD tx: HT-1080 IDH1 knockdown cell toxicity (counter line) | HT-1080 IDH1 knockdown viability, ATP luminescence, 48 h | Potency, µM (highest dose often 46.1 µM), most hits filed as cytotoxic | actives 2% (n = 360,000) | AID 686971
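Assay cells: HT-1080 with IDH1 knockdown, 750 per well, RPMI/5% FBS. Exposure: 48 h at 37 °C following 2 h pre-incubation. Read: CellTiter-Glo luminescence; fitted concentration-response, curve class assigned.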
KB-V1 cytotox: kills drug-selected multidrug resistant KB-V1 cells; KB-V1 MDR cells viability, CellTiter-Glo, 72 h; Potency, µM (doses to about 46.1 µM), actives largely listed as cytotoxic; actives 3.4% (n = 400,000); AID 1347076; also: nearly all actives have a fitted effect of over 60% in size
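Following 72 h at 37 degrees C with compound, KB-V1 cell viability was read by CellTiter-Glo luminescence, medium being phenol-red-free DMEM plus 10% FBS; concentration-response parameters came from normalized, curve-fitted qHTS data.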
A number is an active result; – = inactive; ? = inconclusive; · = not tested or not shown; ! = a repeat was not active; [ ] = another dose, or the depositor's remark. Compounds with a hit are over-represented: about 19% of the library has one in this group of screens. Calls follow the shape of the dose curve; as a rule, active = well fitted curve in the direction sought with a large enough effect; inconclusive = small, poorly fitted or top-dose-only effect, or another doubt; inactive = no such curve, though single readings can be large; an effect the other way counts as inactive or inconclusive.

SMILES | HT1080NT lethal | DT40 TDP1 no CPT | TDP1 cell CPT | KB-3-1 tox | HT1080 IDH1KD tx | KB-V1 cytotox
O=C(CCNC(=O)c1ccc(Cl)cc1)Nc1ccccc1N1CCCCC1 | – | ? | ? | – | – | –
CCc1ccc(Nc2ncnc3c2cnn3-c2cc(Cl)ccc2C)cc1 | · | – | ? | – | · | ?
Cc1ccc(NC(=O)N2CCN(C(=O)c3ccco3)CC2)cc1Cl | – | ? | – | – | – | ?
CC1(C)CC(=O)C(C2(O)C(=O)N(Cc3ccccc3)c3ccccc32)CO1 (stereo not drawn) | – | 5.2µM | 4.6µM | – | – | –
O=C(Nc1nc2ccc(Cl)cc2s1)c1ccco1 | ? | ? | – | – | ? | –
c1ccc2c(-c3c[nH]c4ccccc34)c3ccccc3nc2c1 | ? | 16.4µM | ? | – | ? | –
Cc1ccc2nc(NNC(=O)c3ccc(S(=O)(=O)N4CCc5ccccc5C4)cc3)sc2c1 | ? | 5.2µM | 2.9µM | ? | 4.6µM | –
C=CS(=O)(=O)c1ccc(Oc2ccc(S(=O)(=O)C=C)cc2)cc1 | – | 2.31µM | 2.31µM | ? | ? | ?
COc1ccc(CNC(=O)C[C@H]2C(=O)N(Cc3ccc(OC)cc3)C[C@@H]2Cc2ccccc2)cc1 | – | 8.91µM | 20.6µM | – | – | 13µM!
Cc1cc(C)c2c(c1)C(=O)/C(=C/c1ccc(C(=O)O)cc1)CC2 | – | – | – | – | – | –
FC(F)(F)c1nnc(-c2ccccc2)nc1N1CCCC1 | – | – | – | – | – | –
COC(=O)c1ccc(-c2csc(NC(=O)c3ccc(S(=O)(=O)N4CCc5ccccc5C4)cc3)n2)cc1 | – | 5.8µM | 7.31µM | – | – | –
COc1cccc(OC)c1C(=O)N1CCN(Cc2ccccc2C(F)(F)F)CC1 | – | ? | ? | – | – | –
Cc1ccc(Cl)cc1NC(=O)Nc1cccc(OCc2cc(=O)n3ccccc3n2)c1 | · | – | – | · | · | ·
COc1ccc(CCNC(=O)c2cc3sccc3n2Cc2ccc(Cl)cc2)cc1OC | · | 15µM | 13µM | · | · | ·
COc1ccc(OCC(=O)Nc2ccccc2-c2ccccc2)cc1 | – | ? | ? | ? | ? | –
CCOc1ccc(NCc2cccn2-c2nnc(N3CCC(C(=O)NCCc4ccc(OCC)c(OCC)c4)CC3)s2)cc1 | · | 8.2µM | 15µM | · | · | ·
CN(C)c1ccc(/C=C/c2ccc3cc(N(C)C)ccc3n2)cc1 | · | ? | 13µM | – | · | ?
O=C(CCSCCc1ccccn1)Nc1c(F)cc(F)cc1Br | – | – | – | – | – | 16µM
Cc1ccc(-c2nnc(SCC(=O)Nc3ccccc3N3CCOCC3)o2)cc1 | – | ? | – | – | – | 13µM
c1ccc2c(c1)Sc1cnccc1N2CC1CO1 (stereo not drawn) | – | 10µM | 4.1µM | – | – | ?
CCOc1ncccc1C(=O)Nc1ccc(S(=O)(=O)N2CC(C)CC(C)C2)cc1 (stereo not drawn) | – | ? | – | – | – | –
NC(=O)c1ccccc1NC(=O)/C=C/c1ccc(Cl)cc1 | ? | 16µM | ? | – | ? | 15µM
COC(=O)c1ccc(N2CCN(S(=O)(=O)c3ccc(C)cc3)CC2)c([N+](=O)[O-])c1 | – | 21µM | 18µM | – | – | –
CN(CCCC(=O)Nc1ccc(Br)cc1F)S(=O)(=O)c1ccccc1 | – | ? | ? | – | – | ?
SMILES | HT1080NT lethal | DT40 TDP1 no CPT | TDP1 cell CPT | KB-3-1 tox | HT1080 IDH1KD tx | KB-V1 cytotox
NC(=O)c1cccc(-c2coc3c(C(=O)NCc4ccccc4)cccc23)c1 | ? | 18.4µM | ? | – | ? | –
Cc1cc(=O)[nH]c(N/N=C/c2ccccn2)n1 | ? | 4.61µM | 3.66µM | ? | ? | ?
Cc1cc(C(=O)COc2ccc(Cl)cc2Br)c(C)n1C | – | ? | – | – | – | ?
Cc1cc(-c2ccc(C)c(S(=O)(=O)NCc3ccc(Cl)cc3)c2)on1 | · | ? | – | – | · | –
CC(C)c1ccc(NC(=O)C(C)N(c2ccccc2)S(C)(=O)=O)cc1 (stereo not drawn) | · | ? | ? | – | · | –
Clc1cccc(CSc2ncnc3c2ncn3C2CCCCO2)c1 (stereo not drawn) | – | 16µM | ? | – | – | –
Cc1ccc(C(=O)Nc2nnc(SCc3cc(=O)c4c(C)ccc(C)c4[nH]3)s2)cc1 | · | 10µM | 18µM | ? | · | –
CCN1CCN(Cc2nc3cc(NC(=O)c4cc(OC)c(OC)c(OC)c4)ccc3n2CC)CC1 | · | – | – | – | · | ?
COc1ccccc1Cc1nc2ccccc2nc1SCC(=O)Nc1cccc(Cl)c1C | · | – | – | · | · | ·
CC(=O)Nc1ccc(CNc2nc(NC(C)C)nc3cc(-c4ccccc4)sc23)cc1 | ? | 4.11µM | 3.66µM | ? | ? | 20.6µM
CCOC(=O)c1c(CC(C)C)csc1NC(=O)COC(=O)c1cc(OC)c(OC)cc1[N+](=O)[O-] | – | 5.8µM | 11.6µM | – | – | –
COc1ccc(CN2C(=O)CCC2(C)c2nnnn2-c2ccc3c(c2)OCCO3)cc1OC (stereo not drawn) | – | – | – | – | – | –
O=C(OCc1nc2scc(-c3ccccc3)c2c(=O)[nH]1)c1ccco1 | – | – | – | – | – | –
CCN(CC)c1ccc(CN2CCC(C(=O)NCc3ccc(C)cc3)CC2)cc1 | ? | 15µM | 15µM | – | – | ?
OC(COc1ccc2ccccc2c1Br)Cn1ccnc1 (stereo not drawn) | – | 21µM | ? | ? | – | –
CCCNC(=O)C1(C)CCN(C(=O)c2c(F)ccc(C)c2F)C1 (stereo not drawn) | – | – | – | – | – | –
CCCOc1ccc(/C=C/C(=O)Nc2ccc([N+](=O)[O-])cc2)cc1 | 13µM | 20.6µM | 18.4µM | 7.31µM | – | 25.9µM
CCCc1cc(NCCN(C)C)n2c(nc3ccccc32)c1C#N | – | ? | – | – | – | –
CC1(C)CC(=O)C(C=NCCN2CCN(C(=O)CCl)CC2)=C(O)C1 | – | 10µM | ? | – | – | –
COCCNC(=O)C(=O)NNC(=O)CCc1ccccc1 | – | – | – | – | – | ?
CN(CCO)c1cnccn1 | – | – | – | – | – | –
